Measurements from PubChem BioAssay AID1159580 (chemical genetic matrix, 2015).
“And” between values parts separate entries of the source, which are not always exact repeats. Identical values can stand only once. Hit rate of the full screen: of about 5,500 compounds, about 2,000 (36%) were called active. Roughly 18% stayed inconclusive and do not appear here. Cut-off read from the data, not from the text of the source: active = normalized growth mostly below about 0.91 (no sharp cut-off); inconclusive = no clear call, values can overlap the other calls; inactive = mostly above about 0.92. This is one part of the list.

Assay: chemical genetic growth profiling, strain panel (AID 1159580);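 note: tested at 20 µM; growth read once vehicle control cultures reached saturation at 30 °C; 1 = growth at the plate median or of vehicle wells; lower values mean less growth of the strain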
Settings: growth OD

Measured: normalized growth

CNCCC=C1c2ccccc2CCc2ccccc21
active: S. cerevisiae deletion strains, locus YOR270C, strain vph1, active compounds read low 0.731
inactive: S. cerevisiae deletion strains, locus YJR075W, strain HOC1, active compounds read low 1.02 and 0.976 | S. cerevisiae deletion strains, locus YKL009W, strain mrt4, active compounds read low 1.01 | S. cerevisiae deletion strains, locus YKL068W, active compounds read low 1 | S. cerevisiae deletion strains, locus YKL085W, strain MDH1 (second series), active compounds read low 1 | S. cerevisiae deletion strains, locus YKL085W, strain MDH1, active compounds read low 1 | S. cerevisiae deletion strains, locus YKL160W, strain elf1, active compounds read low 0.943 | S. cerevisiae deletion strains, locus YKL190W, strain CNB1, active compounds read low 1.01 | S. cerevisiae deletion strains, locus YKR001C, strain vps1, active compounds read low 1.06 | S. cerevisiae deletion strains, locus YKR026C, strain gcn3, active compounds read low 0.975 | S. cerevisiae deletion strains, locus YKR091W, strain srl3, active compounds read low 0.973 | S. cerevisiae deletion strains, locus YLL001W, strain dnm1, active compounds read low 0.988 | S. cerevisiae deletion strains, locus YLL026W, active compounds read low 0.978 | S. cerevisiae deletion strains, locus YLL041C, strain sdh2, active compounds read low 0.985 | S. cerevisiae deletion strains, locus YLR027C, strain aat2, active compounds read low 0.967 | S. cerevisiae deletion strains, locus YLR039C, strain RIC1, active compounds read low 1.1 | S. cerevisiae deletion strains, locus YLR058C, strain SHM2, active compounds read low 1.02 | S. cerevisiae deletion strains, locus YLR102C, strain apc9, active compounds read low 1.01 | S. cerevisiae deletion strains, locus YLR113W, strain HOG1, active compounds read low 1 | S. cerevisiae deletion strains, locus YLR221C, strain rsa3, active compounds read low 0.991 | S. cerevisiae deletion strains, locus YLR258W, strain gsy2, active compounds read low 0.957 | S. cerevisiae deletion strains, locus YLR262C, strain YPT6 (second series), active compounds read low 1.01 | S. cerevisiae deletion strains, locus YLR262C, strain YPT6, active compounds read low 1.13 | S. cerevisiae deletion strains, locus YLR268W, strain sec22, active compounds read low 1.08 | S. cerevisiae deletion strains, locus YLR320W, strain mms22, active compounds read low 0.967 | S. cerevisiae deletion strains, locus YLR330W, strain CHS5, active compounds read low 1.01 | S. cerevisiae deletion strains, locus YLR342W, strain FKS1 (second series), active compounds read low 0.977 | S. cerevisiae deletion strains, locus YLR342W, strain FKS1, active compounds read low 0.91 | S. cerevisiae deletion strains, locus YLR357W, strain rsc2, active compounds read low 0.956 | S. cerevisiae deletion strains, locus YLR370C, strain arc18, active compounds read low 0.975 | S. cerevisiae deletion strains, locus YLR371W, strain rom2, active compounds read low 1.02 | S. cerevisiae deletion strains, locus YLR384C, strain iki3, active compounds read low 0.979 | S. cerevisiae deletion strains, locus YLR418C, strain cdc73, active compounds read low 1.01 | S. cerevisiae deletion strains, locus YML016C, strain PPZ1, active compounds read low 1.01 | S. cerevisiae deletion strains, locus YML032C, strain rad52, active compounds read low 1.06 | S. cerevisiae deletion strains, locus YML120C, strain ndi1, active compounds read low 0.986 | S. cerevisiae deletion strains, locus YML124C, strain tub3, active compounds read low 1.01 | S. cerevisiae deletion strains, locus YMR058W, strain fet3, active compounds read low 0.964 | S. cerevisiae deletion strains, locus YMR078C, strain ctf18, active compounds read low 1.02 | S. cerevisiae deletion strains, locus YMR125W, strain sto1, active compounds read low 0.933 | S. cerevisiae deletion strains, locus YMR129W, active compounds read low 0.976 | S. cerevisiae deletion strains, locus YMR205C, strain PFK2, active compounds read low 0.98 | S. cerevisiae deletion strains, locus YMR223W, strain ubp8, active compounds read low 0.989 | S. cerevisiae deletion strains, locus YMR231W, strain pep5, active compounds read low 0.974 | S. cerevisiae deletion strains, locus YMR263W, strain SAP30, active compounds read low 1.01 | S. cerevisiae deletion strains, locus YMR307W, strain GAS1, active compounds read low 1.02 | S. cerevisiae deletion strains, locus YNL067W, strain RPL9B, active compounds read low 1.02 | S. cerevisiae deletion strains, locus YNL071W, strain lat1, active compounds read low 0.987 | S. cerevisiae deletion strains, locus YNL128W, strain TEP1, active compounds read low 1.01 and 1.07 | S. cerevisiae deletion strains, locus YNL153C, strain GIM3, active compounds read low 1.02 and 0.984 | S. cerevisiae deletion strains, locus YNL175C, strain NOP13, active compounds read low 1 | S. cerevisiae deletion strains, locus YNL183C, strain NPR1, active compounds read low 0.938 | S. cerevisiae deletion strains, locus YNL197C, strain WHI3, active compounds read low 1.01 | S. cerevisiae deletion strains, locus YNL209W, strain ssb2, active compounds read low 0.984 | S. cerevisiae deletion strains, locus YNL224C, strain SQS1, active compounds read low 1.02 | S. cerevisiae deletion strains, locus YNL233W, strain BNI4, active compounds read low 1.01 | S. cerevisiae deletion strains, locus YNL248C, strain rpa49, active compounds read low 0.952 | S. cerevisiae deletion strains, locus YNL250W, strain rad50, active compounds read low 1.01 | S. cerevisiae deletion strains, locus YNL271C, strain bni1, active compounds read low 1.01 | S. cerevisiae deletion strains, locus YNL298W, strain CLA4, active compounds read low 1.02 | S. cerevisiae deletion strains, locus YNL307C, strain MCK1, active compounds read low 1.01 | S. cerevisiae deletion strains, locus YNL322C, strain KRE1 (second series), active compounds read low 0.98 | S. cerevisiae deletion strains, locus YNL322C, strain KRE1, active compounds read low 1.01 and 0.982 | S. cerevisiae deletion strains, locus YNR049C, strain mso1, active compounds read low 0.98 | S. cerevisiae deletion strains, locus YNR052C, strain pop2, active compounds read low 1.02 | S. cerevisiae deletion strains, locus YOL006C, strain TOP1, active compounds read low 0.969 | S. cerevisiae deletion strains, locus YOL012C, strain htz1 0.912 | S. cerevisiae deletion strains, locus YOL147C, strain pex11, active compounds read low 1.02 | S. cerevisiae deletion strains, locus YOR001W, strain rrp6, active compounds read low 0.988 | S. cerevisiae deletion strains, locus YOR061W, strain CKA2, active compounds read low 1.01 | S. cerevisiae deletion strains, locus YOR069W, strain VPS5, active compounds read low 1.01 | S. cerevisiae deletion strains, locus YOR070C, strain gyp1, active compounds read low 0.978 | S. cerevisiae deletion strains, locus YOR080W, strain dia2, active compounds read low 0.967 | S. cerevisiae deletion strains, locus YOR083W, strain WHI5 (second series), active compounds read low 1.01 | S. cerevisiae deletion strains, locus YOR083W, strain WHI5, active compounds read low 0.898 | S. cerevisiae deletion strains, locus YOR106W, strain vam3, active compounds read low 0.949 | S. cerevisiae deletion strains, locus YOR136W, strain idh2, active compounds read low 1.01 | S. cerevisiae deletion strains, locus YOR144C, strain elg1, active compounds read low 1.03 | S. cerevisiae deletion strains, locus YOR184W, strain ser1, active compounds read low 1.04 | S. cerevisiae deletion strains, locus YOR231W, strain MKK1, active compounds read low 1.01 | S. cerevisiae deletion strains, locus YOR265W, strain rbl2, active compounds read low 0.989 | S. cerevisiae deletion strains, locus YOR290C, strain snf2, active compounds read low 0.928 | S. cerevisiae deletion strains, locus YOR316C, strain cot1, active compounds read low 1.02 | S. cerevisiae deletion strains, locus YPL051W, strain arl3, active compounds read low 0.956 | S. cerevisiae deletion strains, locus YPL055C, strain LGE1, active compounds read low 1.05 and 0.967 | S. cerevisiae deletion strains, locus YPL078C, strain atp4, active compounds read low 0.959 | S. cerevisiae deletion strains, locus YPL106C, strain sse1, active compounds read low 0.983 | S. cerevisiae deletion strains, locus YPL240C, strain hsp82, active compounds read low 1 | S. cerevisiae deletion strains, locus YPL241C, strain CIN2, active compounds read low 1.01 | S. cerevisiae deletion strains, locus YPL256C, strain CLN2, active compounds read low 0.962 | S. cerevisiae deletion strains, locus YPR119W, strain clb2, active compounds read low 1.01 | S. cerevisiae deletion strains, locus YPR141C, strain kar3, active compounds read low 1.01 | S. cerevisiae deletion strains, locus YPR163C, strain tif3, active compounds read low 1.03 | S. cerevisiae deletion strains, locus YPR167C, strain met16, active compounds read low 1.02 | S. cerevisiae deletion strains, strain wtn01, active compounds read low 1.05 | S. cerevisiae strains, strain wild type, active compounds read low 1.01
